Only some compounds are listed: those with a hit (about 18% of all), similar ones and a draw of the others.
TDP1 block – blocks human tyrosyl-DNA phosphodiesterase 1. Q9NUW8. hit rate 0.28% among 350,000. recombinant TDP1, AlphaScreen DNA substrate cleavage. Potency, µM (titrated, usually from 130 µM), for inactives: at the top dose activity change, negative = inhibition, usual class: inhibitors; further: potency means the concentration at half of the fitted maximal effect; nearly all actives have a fitted effect of over 40% in size
Target sequence (Q9NUW8 whole entry, looked up): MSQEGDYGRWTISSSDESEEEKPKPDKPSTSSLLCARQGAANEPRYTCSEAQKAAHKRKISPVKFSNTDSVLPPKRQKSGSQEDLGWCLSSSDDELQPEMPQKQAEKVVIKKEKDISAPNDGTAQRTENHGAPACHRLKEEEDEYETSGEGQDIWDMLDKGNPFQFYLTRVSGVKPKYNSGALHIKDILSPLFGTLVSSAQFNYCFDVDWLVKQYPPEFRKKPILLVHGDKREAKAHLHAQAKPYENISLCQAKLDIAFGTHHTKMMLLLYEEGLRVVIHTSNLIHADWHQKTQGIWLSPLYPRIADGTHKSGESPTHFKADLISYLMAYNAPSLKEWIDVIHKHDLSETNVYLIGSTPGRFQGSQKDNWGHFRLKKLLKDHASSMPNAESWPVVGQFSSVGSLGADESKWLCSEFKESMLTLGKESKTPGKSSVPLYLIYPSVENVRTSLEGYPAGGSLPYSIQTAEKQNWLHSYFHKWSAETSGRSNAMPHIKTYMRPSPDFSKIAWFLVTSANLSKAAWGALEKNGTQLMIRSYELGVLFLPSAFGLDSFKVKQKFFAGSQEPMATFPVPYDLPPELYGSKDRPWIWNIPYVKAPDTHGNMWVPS
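Compounds were preincubated with Tdp1 (1 nM final) for 15 min at room temperature before substrate (15 nM final) started a 5 min reaction; beads (10 ug/ml final) were then added for 10 min before AlphaScreen detection.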
Six1-Eya2 blk – Six1/Eya2 interaction inhibition. Q15475+O00167. AlphaScreen GST-Six1/His-Eya2 binding, biochemical; hits give low values. activity change, % (concentration not given with the values). hit rate 0.56% among 360,000; in the data active means activity change below about -65%; inconclusive means mostly about -30% to -63%
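Six1/Eya2 binding was read as AlphaScreen signal after compounds were pinned into GST-Six1 plus His-tagged Eya2 (5X stock 250/500 nM) in pH 8.0 Tris/NaCl/TCEP buffer, beads added, then incubated 1 h, 37 C, dark.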
TDP1 cell CPT – DT40-hTDP1 cell growth loss with CPT; chicken DT40 Tdp1-/-;hTDP1 cells + 20 nM CPT, ATP luminescence, 48 h; Potency, µM (top dose mostly 46.2 µM), for inactives: at the top dose activity change, negative = growth inhibition, most hits filed as inhibitors; hit rate 12% among 420,000; further: potency means the concentration at half of the fitted maximal effect; nearly all actives have a fitted effect of over 55% in size
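Chicken DT40 Tdp1-/- cells complemented with human TDP1, 400 cells/well, exposed to compounds plus 20 nM camptothecin for at least 48 h at 37 C; viability read as ATP content by CellTiter-Glo luminescence.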
TDP1 cell noCPT – qHTS for Inhibitors of human tyrosyl-DNA phosphodiesterase 1 (TDP1): qHTS in cells in absence of CPT; DT40 Tdp1-/- hTDP1 cells, no CPT, ATP luminescence, 48 h; Potency, µM (titrated, usually from 46.2 µM), for the others: at the top dose activity change, negative = growth inhibition, hits mostly inhibitors; hit rate 15% among 420,000; further: potency means the concentration at half of the fitted maximal effect; nearly all actives have a fitted effect of over 55% in size
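Camptothecin absent (DMSO only). Human TDP1-complemented DT40 knockout cells, 400 cells/well, 37 °C for minimum 48 hr; ATP measured via CellTiter-Glo, 30 min dark incubation, luminescence.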
IL1B secr inh – inflammasome signaling inhibition, IL-1 beta readout | THP-1 LPS/ATP IL-1B secretion, AlphaLISA, 16 h; hits give low values | activity change, % at 57.5 µM | hit rate 4.7% among 360,000; in the data active means activity change below about -50%; inconclusive means mostly about -30% to -49%
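THP-1 cells pretreated 1 hr with compounds (up to 57.5 uM final), then stimulated with LPS (250 ng/mL final) plus ATP (1.25 mM final); secreted IL-1B measured by AlphaLISA after 16 hr, decreased signal indicating inhibition.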
CtBP-E1A inh – blocks the CtBP interaction with E1A | activity change, % (test concentration not listed) | AlphaScreen GST-E1A/His-CtBP binding, 1536-well; hits give low values | hit rate 0.49% among 340,000; in the data active means activity change below about -65%; inconclusive means mostly about -30% to -63%
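Homogeneous bead-based format: GST-tagged E1A captured on glutathione donor beads, His-tagged CtBP on nickel acceptor beads; compounds precede bead addition by 2 h at 37 °C.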
Numbers without * were called inactive; ? = inconclusive; nt = no result given; [ ] = dose if it differs, or a comment. Unless noted, the call rests on the fitted dose curve; in most records, active means well fitted curve in the direction sought with a large enough effect; inconclusive means small, poorly fitted or top-dose-only effect, or another doubt; inactive means no such curve, though single readings can be large; an effect the other way counts as inactive or inconclusive. On the % scale 0 is the no-effect control and ±100 the full control effect.

SMILES | TDP1 block | Six1-Eya2 blk | TDP1 cell CPT | TDP1 cell noCPT | IL1B secr inh | CtBP-E1A inh
COc1ccc(C(=O)N2CCC3(CC2)CN(C(=O)Nc2ccccc2)C3)cc1 | nt | nt | 5.4% | -10.9% | nt | nt
Cc1nnc(-c2ccccc2)c(=O)n1/N=C/c1c(O)ccc2ccccc12 | 8.3% | -93.8* | 4.11µM* | 5.17µM* | 107.9 | -1.4
CC(=O)N1c2ccccc2CC1C(=O)N1CCN(c2cccc(C)c2C)CC1 (centres undefined) | -6.2% | nt | 23.1µM* | 14.6µM* | nt | nt
Oc1ccc(/C=N/n2c3ccccc3c3ccccc32)cc1 | 5.7% | -10.9 | ? | 16.4µM* | 6.9 | -2.2
Cn1c(=O)c2c(SCC(=O)Nc3ccccc3F)nc(-c3ccccc3F)nc2n(C)c1=O | 1.9% | 5.4 | ? | 14.6µM* | 0.0 | -11.3
O=C(NC1CCCCC1)C(c1ccnc2ccccc12)n1c(=O)c(-c2ccco2)nc2ccccc21 (centres undefined) | nt | -15.9 | 13µM* | 13µM* | -11.9 | -0.6
Fc1ccc(C2=NCCC(c3ccccc3)O2)cc1 (centres undefined) | -1.0%[234 µM] | nt | nt | nt | nt | nt
OC1(c2ccc3c(c2)OCO3)CCN(Cc2ccc(F)cc2)CC1 | nt | -3.3 | 2.8% | 18.6% | -22.6 | -1.9
CCOc1ccccc1NC(=O)c1cccc(NC(=O)CC(c2ccccc2)c2ccccc2)c1 | 1.0% | -2.5 | 23.1µM* | 25.9µM* | -10.9 | 2.0
COc1ccc(-c2cc(C(=O)N3CC(C)CC(C)C3)c3ccccc3n2)cc1 (centres undefined) | 2.1% | -2.6 | ? | 20.6µM* | ? | 4.4
CC(C)[C@H](NC(=O)c1cccc(S(=O)(=O)N2CCOCC2)c1)C(=O)OCC(=O)Nc1cccc(Br)c1 | nt | -2.0 | -26.8% | -26.9% | 50.0 | 0.5
N#C/C(=C/C=C/c1ccccc1)C(=O)Nc1ccccc1 | -2.9% | -2.0 | -25.0% | ? | -28.4 | -3.7
COc1cc(Cn2c3ccc(NC(=O)CC(C)C(F)(F)F)cc3c(=O)n2C)ccc1F (centres undefined) | nt | 0.3 | ? | 16.4µM* | -14.2 | 8.4
C(=C\c1ccccc1)/CN1CCN(C(CCc2ccccc2)c2nnnn2C2CCCC2)CC1 (centres undefined) | nt | -25.1 | 18.4µM* | ? | ? | -21.4
Cc1ccc(NC(=O)COc2ccc(/C=C3/SC(=Nc4ccccc4)N(Cc4cccnc4)C3=O)cc2)cc1 | 3.5% | -3.0 | 5.17µM* | 6.51µM* | -1.9 | 2.9
COc1ccccc1C(=O)Nc1ccnn1C1CCN(C(C)CSC)CC1 (centres undefined) | -0.7%[56.1 µM] | 5.6 | -15.7% | -14.3% | 8.3 | 1.9
CC(C)C[C@H]1CN([C@@H](CC(C)C)CN2CCC[C@H]2CN2C(=O)C(=O)NC[C@@H]2Cc2ccccc2)C(=O)C(=O)N1CCc1ccccc1 | nt | -2.1 | 2.7% | 3.9% | 8.4 | 8.0
Cc1cc(C)n2c(SCc3ccccc3Cl)nnc2n1 | -2.8% | 0.5 | -21.9% | 1.6% | -9.0 | 1.5
Cc1cc(C)c2nc(SCC(=O)Nc3cc(C)on3)c(C)cc2c1 | -0.2%[0.0935 µM] | 3.6 | -17.2% | ? | -0.1 | -1.0
S=C(NCc1ccco1)NCc1ccco1 | nt | -10.1 | ? | 25.9µM* | 4.1 | 1.6
Cc1cc(C(=O)CN2C(=O)CCC2=O)c(C)n1Cc1ccccc1 | 4.0% | 0.6 | ? | ? | 0.2 | 20.6
Cc1ccc(CNC(=O)CSCc2ccccc2)cc1 | -3.6% | 6.8 | 3.7% | -3.6% | 4.4 | nt
Cc1nn(C)cc1CN(C)C(=O)c1nn2c(c1Cl)NC(c1cccs1)CC2C(F)(F)F (centres undefined) | 2.3% | -7.6 | ? | 12.6µM* | 20.0 | -13.0
CCOc1ccc(CC(=O)Nc2ccc(S(=O)(=O)N3CCCC3)cc2)cc1 | 6.7% | -0.9 | ? | 14.6µM* | 11.2 | 3.8
S=C(NCc1ccco1)N/N=C/c1ccncc1 | 2.7% | 1.1 | 0.0% | -3.0% | 12.0 | -1.8
COC(=O)C1=C(C)NC(C)=C(C(=O)OC)C1c1ccc(-c2cc(Cl)ccc2Cl)o1 | 2.6% | 0.9 | 1.8% | -25.1% | -68.0* | 10.8
CC(C)N(C(=O)[C@H]1C[C@H](CC(=O)NCCCn2ccnc2)C(=O)N2CCc3c([nH]c4ccc(Cl)cc34)[C@]12C)C(C)C | 0.4%[56.1 µM] | -9.6 | ? | 18.4µM* | ? | -6.7
